High-throughput results deposited in PubChem BioAssay by National Center for Advancing Translational Sciences (NCATS).
A selection: hits, their analogues and other compounds. The true share with any hit is near 19%.
DT40 TDP1 no CPT – qHTS for Inhibitors of human tyrosyl-DNA phosphodiesterase 1 (TDP1): qHTS in cells in absence of CPT; Potency, µM (doses to about 46.2 µM), inactives show top-dose activity change, negative = growth inhibition, actives largely listed as inhibitors; actives 15% (n = 420,000); DT40 Tdp1-/- hTDP1 cells, no CPT, ATP luminescence, 48 h; AID 686978, 2013; further: potency means the concentration at half of the fitted maximal effect; on the % scale 0 is the no-effect control and ±100 the full control effect; nearly all actives have a fitted effect of over 55% in size
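No-CPT arm: Tdp1-/-;hTDP1 DT40 cells (400/well) plus compounds, incubated ≥48 hr at 37 °C. Readout CellTiter-Glo luminescence.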
IL-1B inflam inh – qHTS for Inhibitors of Inflammasome Signaling: IL-1-beta AlphaLISA Primary Screen; activity change, % at 57.5 µM; AID 743279, 2014; actives 4.7% (n = 360,000); THP-1 LPS/ATP IL-1B secretion, AlphaLISA, 16 h; hits give low values; in the data active means activity change below about -50%; inconclusive means mostly about -30% to -49%; further: on the % scale 0 is the no-effect control and ±100 the full control effect
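Secreted IL-1B measured by AlphaLISA bead assay after 16 h compound exposure of THP-1 cells; compounds (final up to 57.5 uM) added 1 h before LPS (250 ng/mL) and ATP (1.25 mM) stimulation; lower signal means less secretion.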
TGFb inhibitor – qHTS for Inhibitors of TGF-b | Potency, µM (doses to about 46.1 µM), for inactives: at the top dose activity, negative = inhibition, actives largely listed as inhibitors | HepG2 CAGA-GFP TGF-b/SMAD3 reporter, GFP fluorescence, 18 h; TGF-beta stimulated, 500 pg/mL final | actives 1.2% (n = 410,000); further: potency means the concentration at half of the fitted maximal effect; on the % scale 0 is the no-effect control and ±100 the full control effect; nearly all actives have a fitted effect of over 65% in size
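HEPG2 CAGA-GFP, 1000 cells/well; 2 h settle, 37 C; cpd via pin tool; TGF-b 500 pg/mL final; 18 h, 37 C; GFP imaging ex488/em500-530; %Activity normalised to -TGF-b and +DMSO controls; CRC fit, curve class.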
S-ASM inh – Inhibitors of Secretory Acid Sphingomyelinase (S-ASM): qHTS; Sphingomyelin phosphodiesterase (Homo sapiens), P17405; placental ASM, HMU-PC fluorogenic substrate, 60 min; Potency, µM (series often up to 57.5 µM), without a hit: top-dose activity change, negative = inhibition, most hits filed as inhibitors; actives 0.006% (n = 340,000); further: potency means the concentration at half of the fitted maximal effect
Target sequence (P17405 47-631 limits assumed): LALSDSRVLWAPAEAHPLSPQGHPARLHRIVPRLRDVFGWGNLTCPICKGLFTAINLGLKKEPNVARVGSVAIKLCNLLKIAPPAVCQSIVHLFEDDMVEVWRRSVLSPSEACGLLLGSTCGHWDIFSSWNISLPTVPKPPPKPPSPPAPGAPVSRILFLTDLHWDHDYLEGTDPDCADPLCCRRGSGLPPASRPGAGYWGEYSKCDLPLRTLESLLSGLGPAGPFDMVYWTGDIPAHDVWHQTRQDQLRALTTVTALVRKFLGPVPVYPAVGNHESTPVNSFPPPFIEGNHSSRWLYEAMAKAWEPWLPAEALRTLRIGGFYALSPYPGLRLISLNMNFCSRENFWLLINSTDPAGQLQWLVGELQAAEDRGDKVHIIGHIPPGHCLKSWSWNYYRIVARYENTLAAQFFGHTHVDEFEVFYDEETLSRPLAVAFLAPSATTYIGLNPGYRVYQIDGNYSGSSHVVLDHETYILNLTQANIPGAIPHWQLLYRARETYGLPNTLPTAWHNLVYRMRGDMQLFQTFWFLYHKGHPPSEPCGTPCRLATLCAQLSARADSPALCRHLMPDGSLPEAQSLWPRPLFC
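Steps: dispense placental human ASM, pin compound, wait 10 min at room temperature, add HMU-PC0 substrate at 9 uM final, incubate 60 min at 37 °C, add stop solution raising pH to 10, read fluorescence.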
HepG2 tox – qHTS for Inhibitors of TGF-b: Cytotox Counterscreen; Potency, µM (top dose mostly 46.1 µM), inactives show at the top dose activity change, negative = cytotoxicity, most hits filed as cytotoxic; AID 588856, 2011; HepG2 CAGA-GFP viability, ATP luminescence, 18 h; actives 0.76% (n = 410,000); further: potency means the concentration at half of the fitted maximal effect
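HepG2 CAGA-GFP cells (1000/well, DMEM with 1% FBS) received compound, then TGF-beta at 500 pg/mL final, and were incubated 18 hours at 37 degrees C. Viability was read by CellTiter-Glo luminescence. Media-only wells were set as complete cell-killing and DMSO as no toxicity.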
TDP1 cell CPT – qHTS for Inhibitors of human tyrosyl-DNA phosphodiesterase 1 (TDP1): qHTS in cells in presence of CPT | AID 686979, 2013 | actives 12% (n = 420,000) | chicken DT40 Tdp1-/-;hTDP1 cells + 20 nM CPT, ATP luminescence, 48 h | Potency, µM (series often up to 46.2 µM), for inactives: at the top dose activity change, negative = growth inhibition, usual class: inhibitors; further: potency means the concentration at half of the fitted maximal effect; on the % scale 0 is the no-effect control and ±100 the full control effect; nearly all actives have a fitted effect of over 55% in size
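Chicken DT40 Tdp1-/- cells stably complemented with human TDP1 were seeded at 400 cells/well in medium containing 20 nM camptothecin, exposed to pin-transferred compounds, and grown at 37 °C for at least 48 hr. Viability was read as ATP luminescence.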
Starred values were filed as active, the others as inactive; i = inactive; ? = inconclusive; / = not tested or not shown; [ ] = dose if it differs, or a comment. Unless noted, the call rests on the fitted dose curve; in most records, active means well fitted curve in the direction sought with a large enough effect; inconclusive means small, poorly fitted or top-dose-only effect, or another doubt; inactive means no such curve, though single readings can be large; an effect the other way counts as inactive or inconclusive.

SMILES	DT40 TDP1 no CPT	IL-1B inflam inh	TGFb inhibitor	S-ASM inh	HepG2 tox	TDP1 cell CPT
CCCCCCCCNCCS(=O)(=O)NCc1ccccc1	16µM*	-52*	?	-2%	16µM*	?
Cn1c(CCN2CCCC2)nc2cc(NS(=O)(=O)c3ccc(Cl)cc3)ccc21	?	-86*	?	-1%	-34%	?
O=C(CCCCn1c(=O)c2ccccc2n(Cc2ccc(Cl)cc2)c1=O)NCc1ccco1	16µM*	9	2%	0%	-19%	?
COc1ccc(-c2cc(-c3ccc(Cl)cc3)n[nH]2)c(O)c1	?	?	?	-1%	-49%	?
COc1ccc(OC)c(CCNc2nccn(-c3ccc(C)c(C)c3)c2=O)c1	21µM*	/	-26%	/	-29%	15µM*
CC(=O)Nc1ccc(-c2csc(NC(=O)c3ccc(C)o3)n2)cc1	9.2µM*	?	7%	-1%	-4%	13µM*
N#Cc1cc(C(=O)c2cc(Cl)ccc2O)cn(CC2CCCO2)c1=O (stereo not given)	21µM*	-1	-14%	5%	-6%	?
COc1cccc(NC(=O)CCN2CCN(CCO)CC2)c1	-2%	/	19%	/	-1%	-15%
OC(c1ccccc1)C(NCc1ccccc1)c1ccccc1 (stereo not given)	23µM*	-23	1%	/	-29%	23µM*
COc1ccccc1N1CCN(C2CC(=O)N(c3cccc(Cl)c3)C2=O)CC1 (stereo not given)	6%	56	4%	7%	3%	-5%
Cc1[nH]c2ccccc2c1/C=C/c1c(C)[nH]c2ccccc12	10µM*	/	6.3µM*	/	-48%	11µM*
Cc1nc(SCC(=O)Nc2ccccc2C)cc(-c2ccccc2)n1	-7%	/	0%	/	-1%	-7%
COc1ccc(N2C(=O)CC(NNc3nc4ccccc4s3)C2=O)cc1 (stereo not given)	0%	16	4%	0%	-16%	-6%
C[C@H]1CN=C(Nc2ccccc2)N1CCc1ccccc1	-10%	3	?	0%	6%	-12%
O=C1c2[nH]nc(-c3ccccc3O)c2C(c2ccccc2)N1Cc1ccco1 (stereo not given)	21µM*	-26	?	-16%	-65%	23µM*
COC(=O)c1ccc(N=NN2CCCCC2)cc1	?	-7	0%	-3%	-2%	-6%
Cc1cccc(CNC(=O)C2CCC(=O)N(CC3CCCCC3)C2)c1 (stereo not given)	?	6	-22%	/	-22%	?
COC(=O)/C=C1/SC(=NC(=O)c2ccc(Cl)cc2)NC1=O	-23%	-3	0%	-15%	11%	-17%
Cc1ccc(NC(=O)NC(=O)N(C(C)C)S(C)(=O)=O)nc1	1%	4	-3%	9%	17%	-2%
CCc1ccccc1NC(=O)C(CC)Sc1ncnc2c1sc1ccccc12 (stereo not given)	?	/	-1%	/	4%	?
CCc1nc2c(OCc3c(C)noc3C)cccn2c1N(C=O)Cc1ccccc1	21µM*	0	5%	/	2%	?
COc1ccccc1N1CCN(C(=O)c2sc3nc4n(c(=O)c3c2C)CCC4)CC1	7%	-3	-3%	-3%	-14%	1%
COc1cccc(C(=O)Nc2nc(-c3ccncc3)cs2)c1	?	0	15%	0%	-1%	-9%
COc1ccc(S(=O)(=O)NCC(c2ccc3c(c2)OCO3)N2CCOCC2)cc1C (stereo not given)	?	-4	-11%	0%	-6%	-12%
Cc1[nH]nc2c1C(c1cn[nH]c1-c1ccc(F)cc1)C(C#N)=C(N)O2 (stereo not given)	?	-80*	2%	-1%	-12%	?
SMILES	DT40 TDP1 no CPT	IL-1B inflam inh	TGFb inhibitor	S-ASM inh	HepG2 tox	TDP1 cell CPT
Cc1ccc(NC(=O)N2CC3CCCN3c3ccccc32)cc1C (stereo not given)	23µM*	/	-22%	/	-46%	18µM*
CCC(=O)Oc1oc(-c2ccccc2)nc1C=Nc1ccccc1OC	?	29	-16%	-1%	-28%	?
CCOc1cccc2sc(N(CCCN(C)C)C(=O)c3ccc(S(=O)(=O)N(CC)Cc4ccccc4)cc3)nc12	?	-90*	?	-18%	-105%	?
Cc1ccc(NS(=O)(=O)c2ccc3c(c2)n(C)c(=O)n3C)cc1C	21µM*	152	-11%	-3%	-22%	16µM*
CC(C)CSC1=NSC2=NC(=O)/C(=C\c3cccs3)C(=N)N12	21µM*	-73*	?	-4%	-37%	?
O=C(O)c1cc(OCc2ccccc2)cc(OCc2ccccc2)c1	-24%	36	-5%	0%	3%	17%
O=C(CCC1CCCN(Cc2ccncc2)C1)NCc1ccc(F)c(F)c1 (stereo not given)	-8%	33	8%	0%	9%	5%
COc1cc(C(=O)Oc2cccc(/C=N/NC(=O)c3cccnc3)c2)cc(OC)c1OC	9.2µM*	30	3%	-2%	-3%	6.5µM*
CNC(=S)N/N=C(\C)c1ccc(-n2ccnc2)cc1	4%	-11	2%	3%	-2%	-3%
CCN(CC)c1ccc(CNc2nc3ccccc3n2CC)cc1	?	-28	?	2%	-38%	?
CCCCCOc1ccc(C(O)C(CN2CCOCC2)c2ccccc2)cc1 (stereo not given)	?	-62*	-1%	-1%	-24%	?
CCc1ccc(NC(=O)Cn2nc(SC)c(S(=O)(=O)c3ccc(OC)cc3)c2N)cc1	-20%	/	-24%	/	-9%	-12%
Cc1cccc(-c2nc(CN3CCCC(C(=O)NC4CCCCCC4)C3)c(C)o2)c1 (stereo not given)	18µM*	-66*	11µM*	63%	-59%	21µM*
CCOC(=O)c1[nH]c2ccc(F)cc2c1NC(=O)CCN1CCOCC1	13%	7	6%	8%	-23%	4%
